What is called inhibition is the drop in the measured response relative to a control, in per cent.

About 390 (7%) of roughly 5,600 compounds showed an effect of 50% or more. The list comes from a sample in which strong results are over-represented; it also holds similar structures and randomly drawn compounds.

The test has as its target T1, Protein deacetylase HDAC6 (Homo sapiens) (UniProt Q9UBN7).
T1 sequence (whole entry): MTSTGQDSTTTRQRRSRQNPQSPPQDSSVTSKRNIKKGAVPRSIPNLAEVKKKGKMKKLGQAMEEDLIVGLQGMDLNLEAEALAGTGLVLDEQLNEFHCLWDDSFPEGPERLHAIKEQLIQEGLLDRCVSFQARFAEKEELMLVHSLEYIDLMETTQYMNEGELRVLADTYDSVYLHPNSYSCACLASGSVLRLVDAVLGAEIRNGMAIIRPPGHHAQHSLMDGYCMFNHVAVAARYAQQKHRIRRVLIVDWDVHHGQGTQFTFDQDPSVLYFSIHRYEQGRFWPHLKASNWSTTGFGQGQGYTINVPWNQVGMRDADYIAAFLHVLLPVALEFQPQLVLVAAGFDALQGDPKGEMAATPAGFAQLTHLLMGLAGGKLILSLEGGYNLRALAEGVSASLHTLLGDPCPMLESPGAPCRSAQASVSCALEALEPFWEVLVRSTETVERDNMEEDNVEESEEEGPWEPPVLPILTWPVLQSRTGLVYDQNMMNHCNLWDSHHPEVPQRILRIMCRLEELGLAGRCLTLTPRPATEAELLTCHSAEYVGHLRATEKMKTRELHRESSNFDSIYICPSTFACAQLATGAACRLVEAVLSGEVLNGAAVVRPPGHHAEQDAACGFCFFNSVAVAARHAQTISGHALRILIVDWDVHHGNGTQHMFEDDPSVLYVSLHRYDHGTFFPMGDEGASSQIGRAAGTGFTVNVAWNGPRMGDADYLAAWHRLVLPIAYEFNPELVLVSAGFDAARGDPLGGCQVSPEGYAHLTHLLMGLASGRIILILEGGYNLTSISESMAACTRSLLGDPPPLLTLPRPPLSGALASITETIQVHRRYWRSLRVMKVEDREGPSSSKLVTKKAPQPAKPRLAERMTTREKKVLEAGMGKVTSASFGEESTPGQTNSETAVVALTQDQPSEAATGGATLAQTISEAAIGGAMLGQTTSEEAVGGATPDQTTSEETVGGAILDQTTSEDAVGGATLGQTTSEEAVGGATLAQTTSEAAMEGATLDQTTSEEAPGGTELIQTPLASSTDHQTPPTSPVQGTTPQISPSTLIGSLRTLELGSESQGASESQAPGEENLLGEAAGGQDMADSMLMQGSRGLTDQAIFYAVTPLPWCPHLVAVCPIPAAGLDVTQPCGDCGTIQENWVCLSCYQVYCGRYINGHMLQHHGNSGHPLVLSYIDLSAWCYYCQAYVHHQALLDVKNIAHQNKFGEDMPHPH
The conditions noted are these: at 10 µM.
Take `O=C(c1ccc(F)cc1)N1CCC[C@H](c2nc(-c3ccc(F)cc3)no2)C1`: the inhibition is 10.8%.

Turning to `NC(=O)NC1NC(=O)NC1=O` (stereo unspecified), the inhibition turned out to be 1.79%.

`CN(C)Cc1c(C(=O)NCCOc2ccc(C(=O)NO)cc2)oc2ccccc12`: the inhibition turned out to be 102%. As for `CCC[C@H](NC(=O)[C@@H]1[C@H]2CCC[C@H]2CN1C(=O)[C@@H](NC(=O)[C@@H](NC(=O)c1cnccn1)C1CCCCC1)C(C)(C)C)C(=O)C(=O)NC1CC1`, the inhibition is -8.83%. Regarding `CC(CCCCC(=O)Nc1ccc(C(F)(F)F)cc1)NCCc1c[nH]cn1` (stereo unspecified), the inhibition amounted to 3.94%. Then `CSc1ccc(C(=O)/C=C/c2cc(C)c(OC(C)(C)C(=O)O)c(C)c2)cc1`, with -7.51%. Then `Cc1ccc(F)cc1C(=O)Nc1ccc(C(=O)N2Cc3cccn3Cc3ccccc32)c(Cl)c1`, with -1.78%. Then `CCCCC/C=C\C/C=C\C/C=C\CCCCC(=O)O`, with 20.4%; and `Oc1ccc(/C=C/c2cc(O)cc(O)c2)cc1`, with 97%; and `Cc1ccc2c(=O)c3ccccc3n(CCCN)c2c1C`, with 6.54%.

As to `Nc1nc(OCC2CCCCC2)c2nc[nH]c2n1`, the inhibition stood at 33.5%. Next, `O=C(O)C1(c2ccc(-c3ccc(Cl)c(Cl)c3)c(F)c2)CC1`: 33.4%; `CCOC(=O)COc1ccc2c(=O)cc(-c3ccccc3)oc2c1`: 46.4%. Then `NCCNc1ccc(NCCN)c2c1C(=O)c1ccncc1C2=O`, with 98.7%; and `Cc1ccc(NC(=O)c2ccc(CN3CCN(C)CC3)cc2)cc1Nc1nccc(-c2cccnc2)n1`, with 36.3%. Then `CS(=O)(=O)N1CCN(Cc2cc3nc(-c4cccc5[nH]ncc45)nc(N4CCOCC4)c3s2)CC1`, with 11.1%; and `CN(C)CCC(O)(c1ccccc1)c1ccccc1Cl` (stereo unspecified), with 36.5%. `CCn1c(-c2nonc2N)nc2cnc(Oc3cccc(NC(=O)c4ccc(OCCN5CCOCC5)cc4)c3)cc21`: the inhibition is 7.09%. Then `CCOC(=O)c1ncc2[nH]c3cccc(OC(C)C)c3c2c1C`, with -0.9%; and `COC1/C=C\OC2(C)Oc3c(C)c(O)c4c(O)c(cc(O)c4c3C2=O)NC(=O)/C(C)=C\C=C/C(C)C(O)C(C)C(O)C(C)C(OC(C)=O)C1C` (stereo unspecified), with 5.48%.

On to `CNC(=O)[C@H]1O[C@@H](n2cnc3c(NCc4cccc(I)c4)ncnc32)[C@H](O)[C@@H]1O`, for which the inhibition amounted to 9.22%. On to `CCc1cccc(CC)c1NC(=O)c1nn(C)c2c1CCc1cnc(Nc3ccc(C(=O)NC4CCN(C)CC4)cc3OC(F)(F)F)nc1-2`, for which the inhibition was found to be -2.89%. Take `COc1ccncc1C(=O)NC(=O)Nc1ccc(-c2ccccc2)c(C(F)(F)F)c1`: the inhibition amounted to 9.55%.

Turning to `O=C1NC(=O)/C(=C/c2ccc(-c3ccc(F)cc3O)o2)S1`, the inhibition turned out to be 90.4%.

`CC(C)c1ccc(-c2cc(=O)c3ccccc3o2)cc1`: the inhibition was found to be 101%. Then `COC(=O)C1=C(C)NC(C)=C(C(=O)OCCSc2ccccc2)C1C` (stereo unspecified), with -9.24%; and `O=C(Oc1ccccc1C(=O)O)c1ccccc1O`, with 43.2%. Then `CC1(C(=O)O)NCCc2cc(O)c(O)cc21` (stereo unspecified), with -7.17%; and `O=C(/C=C/c1ccc(O)c(O)c1)OCCc1ccccc1`, with 80.7%; and `CC(C)C[C@@H](C(=O)N[C@H](C(=O)OC1CCCC1)c1ccccc1)[C@H](O)C(=O)NO`, with -7.78%.

As for `N#C/C(=C\c1ccc(O)c(O)c1)C(=O)Nc1ccccc1`, the inhibition was 89%.

In the case of `CNC(=N)NC(=O)Nc1c(C)cccc1C`, the inhibition was 27.8%. Next, `Cc1cc(-c2nc(C(=O)Nc3cn(C4CCOCC4)nc3C(N)=O)co2)ccn1`: 22.8%; `O=S(=O)(c1cccc2c(O)nccc12)N1CCCNCC1`: 9.53%; `Nc1ccncc1N`: 42.8%.

For the compound `C#Cc1cnc2nc(O)n(C(CC)CC)c2n1`, the inhibition is -6.31%. Regarding `CCCOC(=O)c1ccc(O)cc1`, the inhibition is 73%. Regarding `Cc1ccc(-c2ncn(-c3ccc(Nc4nccc(-c5cccc(N6CCOCC6)c5)n4)cc3)n2)cn1`, the inhibition came out at 0.35%.

With `C/C(O)=C(\C#N)C(=O)Nc1ccc(C(F)(F)F)cc1`, the inhibition came out at 58%. Then `c1ccc(CNCc2ccc(CN3CCCNCCNCCCNCC3)cc2)nc1`, with -1.23%. Then `C=C1C(=O)O[C@H]2[C@H]1CC/C(C)=C\CC[C@@]1(C)O[C@@H]21`, with 9.8%. Then `CC(C)CN(C[C@@H](O)[C@H](Cc1ccccc1)NC(=O)O[C@H]1CCOC1)S(=O)(=O)c1ccc(N)cc1`, with 1.38%. For the compound `OCc1c[nH]c2ccccc12`, the inhibition is 2.93%. Next, `COc1ccc2[nH]c3c(-c4cccc5ccccc45)nccc3c2c1`: 9.67%. Then `N#Cc1cc2c(OCC(O)CN3CCN(C(c4ccccc4)c4ccccc4)CC3)cccc2[nH]1` (racemic), with 3.02%. Then `COc1ccc(C(=O)N2CCCc3cc(C4=NNC(=O)SC4C)ccc32)cc1OC` (stereo unspecified), with 7.12%; and `CCCOc1ccc2[nH]c(NC(=O)OC)nc2c1`, with 31.6%.

Regarding `Cc1c(CC(C)(C)C(=O)O)n(Cc2ccc(Cl)cc2)c2ccc(F)cc12`, the inhibition is 3.54%.

On to `CC[C@@H]1C[C@H](N(Cc2cc(C(F)(F)F)cc(C(F)(F)F)c2)C(C)=O)c2cc(C(F)(F)F)ccc2N1C(=O)OC(C)C`, for which the inhibition was 3.27%. In the case of `CN1CCN(C(=O)c2nc3ccc(Cl)cc3[nH]2)CC1`, the inhibition was 16.2%. `Cc1cc([C@@H](C)Nc2ccccc2C(=O)O)c2nc(N3CCOCC3)cc(=O)n2c1`: the inhibition came out at 92.5%. As for `CCC(=N\O)/C(C)=C/c1ccc(F)cc1`, the inhibition is 47.7%. Then `CC(C)(C)C1CCc2c(sc(NC(=O)c3ccco3)c2C(=O)O)C1` (stereo unspecified), with 102%. Next, `Nc1n[nH]c2nc3ccccc3nc12`: 53.6%; `CC(=O)Nc1ccc(S(=O)(=O)Nc2ccc([N+](=O)[O-])cc2)cc1`: 17.7%; `COc1nccnc1NS(=O)(=O)c1ccc(N)cc1`: 34.6%. On to `CN1CCN(c2ccc3nc(-c4c(N)c5c(F)cccc5[nH]c4=O)[nH]c3c2)CC1`, for which the inhibition came to 86.8%. Next, `O=C(Nc1ccc(Cl)nc1)c1ccc(Cl)cc1`: 27.1%; `CC1=C(/C=C/C(=C/C=C/C(C)=C/C(=O)O)c2ccc(C)cc2)C(C)(C)CCC1`: 32.2%; `COc1cccc(OCCCN)c1-c1cc(Nc2cnc(C#N)cn2)n[nH]1`: -3.28%.

On to `C[C@H](N)[C@H](O)c1cccc(O)c1`, for which the inhibition is 1.85%. Take `O=C1C(O)=C(O)C(=O)C(O)=C1O`: the inhibition is 1.19%. Take `O=C(Nc1ccc(Oc2ccc(Cl)cn2)c(Cl)c1)c1ccccn1`: the inhibition turned out to be 44.2%. Next, `Cc1cccc(C#Cc2ccccc2)n1`: 101%. Then `Cc1ccc(-c2ncc[nH]2)cc1NC(=O)c1ccc(OCc2ccccn2)cc1`, with 21.3%; and `N#Cc1cnc2cnc(NCc3cccnc3)cc2c1Nc1ccc(F)c(Cl)c1`, with -0.05%.

The values are drawn from ChEMBL document CHEMBL4808148, “HDAC6 screening dataset using tau-based substrate in an enzymatic assay yields selective inhibitors and activators” (2021).
